This is an account of results in PubChem BioAssay (NCATS).

Each structure is given as a SMILES string. Records with an inconclusive call do not appear. Where a call stands in place of a potency, no number is given. Active and inactive are the calls of the source. The call rests on the fitted dose curve; in most records, active means well fitted inhibition curve with a large enough effect; inconclusive means small, poorly fitted or top-dose-only effect; inactive means no such curve, though single readings can be large or run the other way.

The assay has as its target Retinaldehyde dehydrogenase 3 (Homo sapiens) (UniProt P47895). Briefly: qHTS for Inhibitors of the Aldehyde Dehydrogenase Family (ALDH1A3) Validation screen (AID 2061312). Further: nearly all actives have a fitted effect of over 45% in size. The conditions noted are these: ALDH1A3 enzyme inhibition qHTS validation, fluorescence; series mostly up to 84.7 µM.
As for `O=c1[nH]ccc2c(O)cccc12`, the Potency result is “inactive”.

`O=S(=O)(c1cccc2c(Cl)cccc12)N1CCCNCC1`: the Potency result was “inactive”.

`COc1ccc(CCN(C)CCCC(C#N)(c2cc(OC)c(OC)c(OC)c2)C(C)C)cc1OC` (stereo not given): the Potency result was “inactive”.

In the case of `NC[C@H]1O[C@@H](n2cnc3c(N)ncnc32)[C@H](O)[C@@H]1O`, the Potency entry is “inactive”.

With `COc1ccc(-c2ccc(N)[n+](CCCC(=O)O)n2)cc1`, the Potency entry is “inactive”.

Consider `CC[C@H]1OC(=O)[C@H](C)C(O[C@H]2C[C@@](C)(OC)[C@@H](O)[C@H](C)O2)[C@H](C)[C@@H](OC2O[C@H](C)C[C@H](N(C)C)[C@H]2O)[C@](C)(O)C[C@@H](C)CN(C)[C@H](C)[C@@H](O)[C@]1(C)O` (stereo not given in full), for which the Potency entry is “inactive”.

As for `CC1=NS(=O)(=O)c2cc(Cl)ccc2N1`, the Potency result was “inactive”.

On to `CSc1nc(N)c2ncn([C@@H]3O[C@H](COP(=O)(O)OP(=O)(O)OP(=O)(O)O)[C@@H](O)[C@H]3O)c2n1`, for which the Potency result was “inactive”.

For `NC1=NCC2c3ccccc3Cc3ccccc3N12` (stereo not given), the Potency result is “inactive”.

For `NCCCCC(=O)O`, the Potency entry was “inactive”.

For `CN(C)CCC=C1c2ccccc2CCc2ccccc21`, the Potency entry was “inactive”.

With `CC(C)(C)NCC(O)c1cc(O)cc(O)c1` (stereo not given), the Potency result was “inactive”.

In the case of `CCN(CC)CCOCCOC(=O)C1(c2ccccc2)CCCC1`, the Potency result was “inactive”.

`C=CC(C)=C[C@@]1(C)SC(=O)C(C)=C1O`: the Potency result is “inactive”.

As for `COC(=O)[C@H](NC(=O)c1cc(-c2ccccc2)nc2ccccc12)c1ccccc1`, the Potency entry was “inactive”.

Take `COc1cc(N)c(Cl)cc1C(=O)OCCN1CCCCC1`: the Potency result was “inactive”.

`CCCN(CCC)CCc1cccc2c1CC(=O)N2`: the Potency result was “inactive”.

Take `CCc1ccc2c(-c3cccc(Cl)c3)nc(=O)n(CC)c2n1`: the Potency result is “inactive”.

With `CCCCCCCCc1ccc(-c2ccc(C(=O)O)cc2)cc1`, the Potency entry is “inactive”.

`O=[N+]([O-])c1ccc(CSc2ncnc3c2ncn3[C@@H]2O[C@H](CO)[C@@H](O)[C@H]2O)cc1`: the Potency result is “inactive”.

In the case of `N#CC(C#N)=C(N)/C(C#N)=C/c1ccc(O)cc1`, the Potency result is “inactive”.

In the case of `O=C(O)CC[C@@H](C(=O)O)N1C(=O)c2ccccc2C1=O`, the Potency result was “inactive”.

Take `CC(=O)OCC1=C(C(=O)O)N2C(=O)[C@@H](NC(=O)Cc3cccs3)[C@H]2SC1`: the Potency entry is “inactive”.

As for `CN(C)CC[C@@H](c1ccc(Cl)cc1)c1ccccn1`, the Potency result was “inactive”.

As to `CC1CNCCN1S(=O)(=O)c1cccc2cnccc12` (stereo not given), the Potency result was “inactive”.

Regarding `COc1cc(CC(=O)O)ccc1O`, the Potency result is “inactive”.

Take `CN1C(=O)CC[C@H]1c1cccnc1`: the Potency entry is “inactive”.

With `NOCC(=O)O`, the Potency result is “inactive”.

`NCC1OC(O[C@H]2[C@H](O)[C@@H](OC3C(O)C(N)CC(N)C3OC3OC(CO)C(O)C(O)C3N)O[C@@H]2CO)C(N)C(O)C1O` (stereo not given in full): the Potency entry is “inactive”.

In the case of `NCCSSCCN`, the Potency entry is “inactive”.

With `O=C(CCNNC(=O)c1ccncc1)NCc1ccccc1`, the Potency result was “inactive”.

Regarding `C[C@]12CC[C@@H]3c4ccc(O)cc4CC[C@H]3[C@@H]1CCC2=O`, the Potency result was “inactive”.

Take `Nc1nc(Cl)nc2c1ncn2[C@@H]1O[C@H](CO)[C@@H](O)[C@H]1O`: the Potency entry is “inactive”.

For `CNCCC(Oc1ccccc1OC)c1ccccc1` (stereo not given), the Potency result is “inactive”.

As for `Cc1nc2ccccn2c(=O)c1CCN1CCC(C(=O)c2ccc(F)cc2)CC1`, the Potency result was “inactive”.

For `NC(CCCP(=O)(O)O)C(=O)O` (stereo not given), the Potency result was “inactive”.

Consider `O=C(O)CC1CCCc2ccccc2C1O` (stereo not given), for which the Potency result was “inactive”.

Take `CCN1CCC[C@H]1CNC(=O)c1c(O)c(Cl)cc(Cl)c1OC`: the Potency entry is “inactive”.

For the molecule `CC[C@H](NC(=O)c1c(C)c(-c2ccccc2)nc2ccccc12)c1ccccc1`, the Potency result was “inactive”.

As for `CCOC(=O)C1=C(C)NC(C)=C(C(=O)OC)C1c1cccc(Cl)c1Cl` (stereo not given), the Potency result is “inactive”.
